Experimental findings from PubChem BioAssay (NCI) are described below.

Structures are written as SMILES. Several values for one entry are separate records, joined by “and”; a condition that tells them apart may be missing. Equal entries are not always repeated. About 83,000 compounds went through this panel and 20% of them were active in at least one assay; those are over-represented in the sample as a whole.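 Negative percent growth values reflect cell death: -40 means 40% of the cells present at the start died, and -100 means all died.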 Unmarked numbers belong to inactive results. Activity calls are given as the source filed them. The calls were made as follows: active = growth percent below 10; inactive = the rest.

The test system of the assay is MDA-MB-468 breast. Kind of assay: NCI-60 one-dose screen, 48 h (100 = growth as untreated, 0 = no growth, -100 = all killed). The settings on record: 10 µM unless noted.
Regarding `COc1cccc(C2C3=C(COC3=O)N(CCO)c3cc(OC)ccc32)c1` (stereo not given), the growth was -13.2% (active).

On to `CC(=O)Nc1ccccc1-c1nc2ccccc2s1`, for which the growth was 93%.

As to `CCOC(=O)C(c1ccccc1)N1C(=O)c2ccccc2C1=O` (stereo not given), the growth is 137%.

Turning to `O=c1nc(N2CCOCC2)oc2c(-c3cccc4ccccc34)cccc12`, the growth is 76.5%.

Consider `C#C[C@]1(O)CC[C@H]2[C@@H]3CC=C4c5nc(Nc6ccc(OC)cc6OC)sc5CC[C@]4(C)[C@H]3CC[C@@]21C`, for which the growth was -6.78% (active).

With `CN(C)c1ccc(N=C2C=CC(=O)C=C2)cc1`, the growth was 12.5%.

For the compound `O=C(Nc1ccc(F)cc1)Nc1ccc(NC(=O)c2cc(Cl)nc3ccccc23)cc1`, the growth was 38.7%.

`COc1cc(C(=O)/C=C/c2c(C)n([O-])c3ccc(C(F)(F)F)cc3[n+]2=O)cc(OC)c1OC`: the growth is 36.8%.

Turning to `Brc1ccccc1Cn1c(-c2cncs2)nc2ccccc21`, the growth is 61.8%.

For the compound `O=C1/C(=N/O)CCc2ccccc21`, the growth was 109%.

With `O=C1/C(=C/c2ccccc2[N+](=O)[O-])Cc2ccccc21`, the growth was -46.2% (active) and -17.9% (active).

Consider `CCCCCCCCN=C(NCCCCCCCC)SCc1cccc2ccccc12`, for which the growth was -93.9% (active).

As for `COc1ccc(CCNC=O)cc1OC`, the growth is 77.7%.

On to `CCC1=CCC[C@@]2(C)CCC[C@@]3(C)CCCC(C)(C)[C@]1([O-])[O+]32`, for which the growth was 94.5%.

`NS(=O)(=O)c1ccc(-n2ncc3c(=O)[nH]c(CN4CCN(c5cc6c(cc5F)c(=O)c(C(=O)O)cn6C5CC5)CC4)nc32)cc1`: the growth is 95.4%.
